Assay [1] can be described thus: qHTS assay for measurement of the activity of small molecule inhibitors on Zika virus induced Caspase-3 activity in human iPSC derived neural progenitor cells (hNPCs) (AID 1224857). Note: nearly all actives have a fitted effect of over 65% in size. Note: potency is the fitted concentration of half-maximal effect. A digest of the protocol: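 Zika virus (2 FFU/cell) infection of human iPSC-derived NPCs, 6 h, following 1 h compound preincubation. Read-out: Caspase-Glo 3/7 luminescence.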
Background: qHTS replaces the single test concentration by a dilution series.

Assay [2] in a line: qHTS assay for measurement of the activity of small molecule inhibitors on Zika virus induced Caspase-3 activity in human astrocytoma cells (AID 1224859).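 Note: plate controls were ZIKV-infected untreated cells for no effect and uninfected cells for full effect.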 A digest of the protocol:
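Caspase activation in ZIKV-infected SNB-19 cells (2 FFU/cell, 6 h) measured by Caspase-Glo 3/7 luminescence after 30 min RT; compound pre-incubated 1 h; normalised to uninfected and infected controls.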

Assay [3] in a line: qHTS Screen of the MIPE 4.0 Collection Against Ewings Sarcoma (RDES) (AID 1259252). Note: nearly all actives have a fitted effect of over 35% in size. Note: potency is the fitted concentration of half-maximal effect. In short, it runs like this: (§1)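 Measured: ATP luminescence (CellTiter-Glo) 10 min after reagent addition, following 48 h drug treatment. Relative luciferase units converted to percent activity, with no-cell wells as full and DMSO wells as zero inhibition.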
The nature of assay [4]: qHTS Screen of the MIPE 4.0 Collection Against Ewings Sarcoma (TC71) (AID 1259253). Note: nearly all actives have a fitted effect of over 40% in size. Note: potency is the fitted concentration of half-maximal effect. A digest of the protocol: as §1
The nature of assay [5]: qHTS Screen of the MIPE 4.0 Collection Against Ewings Sarcoma (EW8) (AID 1259255).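 For viability: 100% = DMSO-treated cells and 0% = medium-only wells without cells.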 Note: nearly all actives have a fitted effect of over 35% in size. Note: potency is the fitted concentration of half-maximal effect. In short, it runs like this: as §1
Assay [6] can be described thus: qHTS Screen of the MIPE 4.0 Collection Against Ewings Sarcoma (TC32) (AID 1259256). Note: nearly all actives have a fitted effect of over 45% in size. Note: potency is the fitted concentration of half-maximal effect. In short, it runs like this: as §1
Assay [7] is described as follows: P-glycoprotein substrates identified in KB-8-5-11 adenocarcinoma cell line, qHTS therapeutic library screen (AID 1346987). For activity change, negative = cytotoxicity: series mostly up to about 44 µM; % is set by controls: 0 for no effect and ±100 for the full control effect. Note: nearly all actives have a fitted effect of over 65% in size. Note: potency is the fitted concentration of half-maximal effect. A digest of the protocol: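 KB-8-5-11: colchicine-selected sub-line of KB-3-1 over-expressing P-gp; assay medium lacked colchicine. 72 h drug exposure at 37 degree C, CellTiter-Glo.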
Assay [8] in a line: NS1 protein of Zika virus - qHTS assay to identify small molecule inhibitors in human HEK 293 cells (AID 1347053). Note: nearly all actives have a fitted effect of over 55% in size. Note: potency is the fitted concentration of half-maximal effect. A digest of the protocol:
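HEK 293; 20 h pre-culture, 37 C/5% CO2; cpd 1 h pre-infection; ZIKV MR766, MOI = 0.5, 24 h, 37 C; TR-FRET NS1 readout (two anti-NS1 Abs); norm. to no-virus vs infected.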

A short description of assay [9]: Identifying Small Molecule Inhibitors of Pancreatic Cancer Stem Cells (Panc1, Spheroid) (AID 1259359).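 Note: potency is the fitted concentration of half-maximal effect; compound exposure lasted 48 h before reading.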 A digest of the protocol:
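Adherent (2D) versus sphere (3D) formats; spheres generated 14 d in SCM beforehand. Compound transferred by pin tool after 4 h, 48 h incubation, CellTiter-Glo endpoint.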

Assay [10] is described as follows: P-glycoprotein substrates identified in KB-3-1 adenocarcinoma cell line, qHTS therapeutic library screen (AID 1346986). Note: nearly all actives have a fitted effect of over 60% in size.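 Note: potency is the fitted concentration of half-maximal effect; potency is for cytotoxicity meaning loss of cell viability.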 A digest of the protocol:
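KB-3-1 parental cells and P-gp-overexpressing KB-8-5-11 (colchicine omitted during assay) plated at 500 cells/well, dosed in dose-response, incubated 72 h at 37 degree C. CellTiter-Glo luminescence read; KB-8-5-11 also tested with tariquidar.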

The nature of assay [11]: Identifying Small Molecule Inhibitors of Pancreatic Cancer Stem Cells (A2780, Spheroid) (AID 1259357).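 Note: compound exposure lasted 48 h before the ATP luminescence read.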 Note: potency is the fitted concentration of half-maximal effect. Conditions: Potency: A2780 spheroid viability. In short, it runs like this: (§2)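 Monolayer and spheroid cultures are compared. Spheroids form over 14 days in stem cell medium on hydrogel-coated low-attachment plates, then are exposed to compound for 48 h before CellTiter-Glo luminescence.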

Assay [12] is described as follows: Identifying Small Molecule Inhibitors of Pancreatic Cancer Stem Cells (SN12C, Adherent) (AID 1259358).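 Note: cell survival measured after 48 h of compound exposure.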 Note: potency is the fitted concentration of half-maximal effect. A digest of the protocol: (§3)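 After a 4 h attachment period, compounds were pinned into wells and cultures held 48 h under standard incubator conditions. Viability was then measured as CellTiter-Glo luminescence following 10 min at room temperature.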
Assay [13] in a line: Identifying Small Molecule Inhibitors of Pancreatic Cancer Stem Cells (SN12C, Spheroid) (AID 1259360). Note: potency is the fitted concentration of half-maximal effect. The conditions noted are these: Potency: SN12C spheroid viability. A digest of the protocol: as §2
A short description of assay [14]: Identifying Small Molecule Inhibitors of Pancreatic Cancer Stem Cells (Panc1, Adherent) (AID 1259362). Note: potency is the fitted concentration of half-maximal effect. Conditions: Potency: viability. In short, it runs like this: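 Luminescent ATP readout (CellTiter-Glo) quantifies surviving cells after a 48 h drug incubation. Normalization uses DMSO wells as no inhibition and media-only wells as full inhibition; bortezomib served as positive control.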

Assay [15] can be described thus: qHTS assay to identify small molecule inhibitors of chordoma cells - UCH-1 (AID 1259355). Note: % is set by controls: 0 for no effect and ±100 for the full control effect; nearly all actives have a fitted effect of over 55% in size. In short, it runs like this: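 Luminescent ATP read-out (CellTiter-Glo, 30min at room temperature) measured viability of UCH-1 cells exposed for 48hr to test drugs at 15 concentrations, co-dosed with a five-agent combination of auranofin, camptothecin, doxorubicin, rubitecan and topotecan.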

Assay [16] can be described thus: qHTS assay to identify small molecule inhibitors of chordoma cells - UCH-2 (AID 1259356). Note: series mostly up to about 46 µM; % is set by controls: 0 for no effect and ±100 for the full control effect.
Assay [17] is described as follows: Identifying Small Molecule Inhibitors of Pancreatic Cancer Stem Cells (A278, Adherent) (AID 1259361).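 Note: viability read after 48 h compound exposure; 100% = DMSO-treated cells and 0% = cell-free media-only wells; nearly all actives have a fitted effect of over 35% in size.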 A digest of the protocol:
as §3

Where “and” joins values, the source holds several entries; their conditions need not be identical. Equal entries are not always repeated. Records with an inconclusive call do not appear. A structure can be active in one record and inactive in another. Calls of active or inactive are those of the source. Calls come from the whole dose curve; as a rule, active = well fitted curve in the direction sought with a large enough effect; inconclusive = small, poorly fitted or top-dose-only effect, or another doubt; inactive = no such curve, though single readings can be large; an effect the other way counts as inactive or inconclusive.

As to `O=C(CCCCCCC(=O)Nc1ccc([C@H]2O[C@@H](CSc3nc(-c4ccccc4)c(-c4ccccc4)o3)C[C@@H](c3ccc(CO)cc3)O2)cc1)NO`, the Potency entry in [1], in assay [2] and in assay [8] was “inactive” in each case. Moreover, the Potency in [3] was 7.43 µM (active); in assay [4], 13.2 µM (active); in assay [5], 4.69 µM (active); in assay [6] it was 13.2 µM (active); in [7], 11.8 µM (active) and inactive.
In the case of `CC1(O)CC(c2nc(-c3ccc4ccc(-c5ccccc5)nc4c3)c3c(N)nccn23)C1` (stereo unspecified), the Potency result in [1] and in assay [2] was “inactive” throughout. Moreover, the Potency in [3] was 20.9 µM (active); in assay [4], 5.9 µM (active); in assay [5], 13.2 µM (active); in assay [9], 0.148 µM (active); in assay [10] it was 6.51 µM (active); in assay [7], 14.8 µM (active) and 9.2 µM (active).
In the case of `Nc1ccc(C(=O)c2cc3c(ccc4ccccc43)[nH]2)cc1`, the Potency result in assay [1], in assay [2], in [12] and in assay [13] was “inactive” each time. The Potency was 2.64 µM (active) in [3]; 3.32 µM (active) in assay [4]; 1.87 µM (active) in assay [6]; 2.09 µM (active) in assay [11]; 2.96 µM (active) in assay [14]; 1.18 µM (active) in [7]. For the same compound, in assay [8], the Potency is 18.7 µM (active).
On to `COc1c(N2C[C@@H]3CCCN[C@H]3C2)c(F)cc2c(=O)c(C(=O)O)cn(C3CC3)c12`, for which the Potency result in assay [1], in assay [2], in assay [3], in assay [4], in [5] and in assay [15] was “inactive” each time. Besides, the Potency result in assay [8] was “inactive”. Also, in [16], the result was inactive.
As for `C[C@H]1C[C@@H]2[C@@H]([C@@H](O)C[C@@]3(C)[C@H]2CC[C@]3(O)C(=O)CO)[C@@]2(C)C=CC(=O)C=C12`, the Potency result in assay [1], in assay [2], in assay [3], in [4], in assay [5] and in assay [7] was “inactive” each time. The Potency result in assay [8] was “inactive”. The result in assay [16] was inactive.
For the compound `Nc1ccccc1NC(=O)c1ccc(CNC(=O)OCc2cccnc2)cc1`, the Potency result in assay [1], in [2], in assay [12], in assay [13] and in [8] was “inactive” each time. Besides, the Potency in assay [3] is 9.35 µM (active); in [4] it was 2.35 µM (active); in assay [5] it was 2.35 µM (active); in [7], 11.8 µM (active) and 9.2 µM (active). In addition, the IC50 (viability decrease) entry in assay [17] is “inactive”.
On to `CCOC(=O)C1=C(C)NC2=C(C(=O)CC(C)(C)C2)C1c1ccc(-c2ccccc2)cc1` (stereo unspecified), for which the Potency result in assay [1], in assay [2] and in assay [10] was “inactive” throughout. In addition, the Potency in assay [3] is 26.4 µM (active); in [4], 26.4 µM (active); in [5] it was 29.6 µM (active); in assay [7], “inactive and 23.1 µM (active)”; in [8], 10.5 µM (active).
Regarding `Nc1cccc(-c2cc3c(Oc4cccc(O)c4)ncnc3[nH]2)c1`, the Potency entry in assay [1], in assay [2] and in assay [8] was “inactive” in each case. Further, the Potency in [3] was 2.35 µM (active); in assay [4] it was 4.18 µM (active); in assay [5], 3.32 µM (active); in assay [7], 20.9 µM (active).
As for `CCC1=C[C@@H]2CN(C1)Cc1c([nH]c3ccccc13)[C@@](C(=O)OC)(c1cc3c(cc1OC)N(C)[C@@H]1[C@@](O)(C(=O)OC)[C@H](OC(C)=O)[C@]4(CC)C=CCN5CC[C@]31[C@@H]54)C2`, the Potency entry in assay [1], in [2] and in assay [6] was “inactive” each time. Also, the results for the Potency in assay [3], in [4] and in [8] were 0.0148 µM (active), 0.166 µM (active) and 4.18 µM (active), respectively. For the same compound, the compound was called inactive in assay [16].
On to `CC1(C)OC2=C(C(=O)c3ccccc3C2=O)[C@H](NCc2ccccc2)[C@H]1O`, for which the Potency in assay [1] was 18.7 µM (active); in assay [3], 2.64 µM (active); in assay [4], 2.64 µM (active); in [5] it was 2.96 µM (active); in assay [11], 14.8 µM (active); in [12], 26.4 µM (active). The Potency was 0.743 µM (active) in assay [9], 23.5 µM (active) in [13], 3.32 µM (active) in assay [14] and 9.35 µM (active) in assay [7]. Besides, the Potency result in assay [2] is “inactive”.
As to `CC(=O)c1c(C)c2cnc(Nc3ccc(N4CCNCC4)cn3)nc2n(C2CCCC2)c1=O`, the Potency result in [1], in assay [2] and in assay [11] was “inactive” in each case. The Potency in [3] was 18.7 µM (active); in assay [4], 5.26 µM (active); in assay [5], 20.9 µM (active). Besides, the activity change, negative = cytotoxicity in assay [7] is 6.87% [at 5.11 µM] (inactive).
As for `Nc1ccn([C@@H]2CS[C@H](CO)O2)c(=O)n1`, the Potency result in [1], in assay [2], in assay [3], in [4], in assay [5] and in assay [15] was “inactive” in each case. In assay [8], the Potency result is “inactive”. Further, the compound was called inactive in [16].
As to `CC(=O)OCCN1C(=O)c2c(C)nc3ccc(S(=O)(=O)N4CCOCC4)cc3c2C1=O`, the Potency result in assay [1], in [2], in assay [3], in assay [4], in assay [6] and in [11] was “inactive” throughout. Further, the Potency entry in [12], in assay [13], in assay [10], in assay [7] and in [8] was “inactive” in each case. Also, the IC50 (viability decrease) entry in assay [17] is “inactive”. Also, in assay [14], the Potency is 10.5 µM (active).
In the case of `O=C(C=Cc1c(C(=O)O)[nH]c2cc(Cl)cc(Cl)c12)Nc1ccccc1`, the Potency entry in assay [1], in assay [2], in assay [3], in assay [4], in assay [6] and in [11] was “inactive” in each case. The Potency entry in assay [12], in assay [13], in [14], in assay [7] and in assay [8] was “inactive” in each case.
As to `OCCCNc1cc(-c2ccnc(Nc3cccc(Cl)c3)n2)ccn1`, the Potency result in assay [1] and in [2] was “inactive” each time. The Potency in assay [3] is 0.166 µM (active); in assay [4] it was 0.118 µM (active); in assay [5], 0.148 µM (active); in [7], 83.3 nM (active) and 146 nM (active); in [8], 0.418 µM (active).
With `O=C(CCCCCCNC(=O)c1cnc(N(c2ccccc2)c2ccccc2)nc1)NO`, the Potency result in assay [1], in assay [2] and in assay [8] was “inactive” throughout. Further, the Potency is 5.9 µM (active) in assay [3], 5.9 µM (active) in assay [4], 4.18 µM (active) in assay [5] and 5.26 µM (active) in assay [6].
Take `COc1cc2c(NC3CCN(C(C)C)CC3)nc(C3CCCCC3)nc2cc1OCCCN1CCCC1`: the Potency result in assay [1], in assay [2] and in assay [8] was “inactive” in each case. Further, the Potency in [3] is 7.43 µM (active); in assay [4], 7.43 µM (active); in assay [5] it was 5.9 µM (active); in assay [6], 5.26 µM (active).

Source of the values: PubChem BioAssay (NCATS).
